From PubChem
KKLEB cytotox – cytotoxicity in KKLEB CF airway cells, primary screen, cytotoxicity control for CF NF-kB inhibitor project, cell-based, uHTS, fluorescence assay plates; KKLEB CF airway cells viability, ATPlite luminescence, overnight; hits give low values; cells stimulated with P. aeruginosa culture filtrate; activity change (cytotoxicity), % at 5 µM; AID 602141, 2011; hit rate 0.36% among 360,000;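 active = corrected activity change at or below -50% at 5 µM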
TWEAK-Fn14 inh – inhibitors of TWEAK-Fn14 signaling, primary screen, luciferase reporter cells, uHTS; TWEAK-stimulated Fn14 reporter cells, luciferase luminescence, 8 h; inhibition, % at 10 µM; hit rate 2% among 360,000; AID 1159606, 2016; in the data active = inhibition above about 50%
TROY signal inh – inhibitors of TROY-driven NF-kB signaling, primary screen, Q293 LMP1-TROYcd cells, NF-kB luciferase, uHTS; inhibition, % at 10 µM; hit rate 0.98% among 360,000; AID 1347056, 2019; Q293 LMP1-TROYcd NF-kB luciferase reporter, 4 h;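 active = compounds whose plate-normalised and pattern-corrected inhibition of the luciferase reporter signal at the single screening dose is 50% or more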
HIF-2a inh – HIF-2a reporter inhibitors, primary screen, luminescence, 786-0 RCC cells; 786-0 RCC cells HIF-2a reporter, luciferase luminescence, overnight; inhibition, % at 18.8 µM; hit rate 0.72% among 360,000; AID 624352, 2012;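 active = inhibition of the luminescence signal of 40% or more relative to plate controls, in a single-dose primary screen at 18.75 µM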
CF NFkB inh – inhibitors of PAF-induced NF-kB signaling, primary screen, cell-based, GFP fluorescence, uHTS; hit rate 0.86% among 360,000; KKLEB NF-kB-GFP reporter, GFP fluorescence overnight; AID 588850, 2011; inhibition, % at 5 µM;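 active = at least 50% inhibition at 5 µM, scaled per plate between neutral and stimulator controls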;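 note: PAF is a Pseudomonas aeruginosa culture filtrate used as stimulus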
Peg3 promoter – Peg3 promoter-driven luciferase inhibitors, primary screen, cell-based, HeLa, luciferase luminescence | inhibition, % at 20 µM | AID 588405, 2011 | HeLa PEG-Prom luciferase reporter, overnight | hit rate 1.7% among 360,000;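 active = inhibition of at least 50% at 20 µM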
Mdm2-MdmX confirm – retested Mdm2-MdmX interaction blockers, confirmation, cell-based, luminescence, single concentration, set 2; hit rate 99% among 740; shares compounds with HIF-2a inh; SaOS-2 split-luciferase Mdm2/MdmX complementation; AID 504601, 2011; inhibition, % at 8 µM;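 active = mean inhibition of the luminescence signal across two replicates at or above 26 percent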
HIF-2a inh conf – HIF-2a reporter inhibitor retest, confirmation, luminescence, 786-0 RCC cells. HIF-2a luciferase reporter luminescence, overnight. inhibition, % at 18.8 µM. shares compounds with HIF-2a inh. hit rate 56% among 1,800;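 active = mean inhibition across four replicates of at least 40 percent at the single tested concentration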
HIF-1a cs – HIF-1a luciferase reporter signal reduction – MiaPaCa-2 cells, single concentration, counter-screen for HIF-2a inhibitor project, confirmation; shares compounds with HIF-2a inh; MiaPaCa-2 HIF-1a luciferase reporter, desferoxamine, overnight; inhibition, % at 18.8 µM; hit rate 72% among 1,800;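 active = mean inhibition of the reporter signal across four replicates at the single tested dose of 50% or more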
Of the large screens only hits and unclear results are named; the others gave an inactive call (follow-up assays come after a bar, where shown). A selection: hits, their analogues and other compounds. The true share with any hit is near 4%.

O=C1/C(=C/c2ccccc2)C[C@@]2(O)[C@H]3Cc4ccc(O)c5c4[C@@]2(CCN3CC2CC2)C1O5 (stereo partly drawn)	TWEAK-Fn14 inh 91.4, TROY signal inh 63.7, HIF-2a inh 95.5, CF NFkB inh 76.0, Peg3 promoter 100.1 | Mdm2-MdmX confirm 103.0
CCOC(=O)[C@]12Cc3cc(OC)ccc3[C@H]1N(C)C(=O)c1ccccc12	none (no result: KKLEB cytotox, CF NFkB inh, Peg3 promoter)
CCCCN=C[C@]12CCC(O)CC1(O)CCC1[C@@H]2CC[C@]2(C)[C@H](C3C=CC(=O)O3)CCC12O (stereo partly drawn)	KKLEB cytotox -72.0, TWEAK-Fn14 inh 76.3, HIF-2a inh 55.4, CF NFkB inh 99.4, Peg3 promoter 106.9 | Mdm2-MdmX confirm 82.2 | HIF-2a inh conf inactive | HIF-1a cs 104.5
CC12CCC3C(CCC4(O)CC(O)CCC34C=NO)C1(O)CCC2C1=COC(=O)C1 (stereo not drawn)	TWEAK-Fn14 inh 75.6, HIF-2a inh 73.8, CF NFkB inh 84.8, Peg3 promoter 97.1 | HIF-2a inh conf inactive | HIF-1a cs 102.4
N#Cc1ccc(NC(=S)N2Cc3ccccc3-n3nncc3C2)cc1	none
Cc1nc2cc(-c3ccc(Cl)cc3)nn2c(C)c1CCC(=O)N1CCC2(CC1)OCCO2	HIF-2a inh 81.2 | HIF-2a inh conf 89.3 | HIF-1a cs 67.7
O=CC(Cl)P(=O)(N1CCCCC1)N1CCCCC1 (stereo not drawn)	none
Oc1ccc2c3c1OC1c4oc5ccccc5c4C[C@@]4(O)[C@@H](C2)N(CC2CC2)CC[C@]314 (stereo partly drawn)	none
CCCCCCCCCCCCCCCC[N+](C)(C)C	HIF-2a inh 55.8, CF NFkB inh 74.8, Peg3 promoter 95.3 | HIF-2a inh conf 42.3 | HIF-1a cs 79.2
CC12CC[C@H]3[C@@H](CCC4(O)C[C@H](O)CCC34/C=N/NC(=O)c3ccccc3Cl)C1(O)CCC2C1=CC(=O)OC1 (stereo partly drawn)	none
CC1OC(OC2C=C3CCC4C(CCC5(C)C(c6ccc(=O)oc6)CCC45O)C3(C)CC2)C(O)C(OC2OC(CO)C(O)C(O)C2O)C1O (stereo not drawn)	KKLEB cytotox -61.8, TWEAK-Fn14 inh 85.8, HIF-2a inh 69.5, CF NFkB inh 94.9, Peg3 promoter 97.7 | HIF-2a inh conf inactive | HIF-1a cs 104.8
CC1CC(C)CC(C)C(O)C(C#N)=CC=CCC(C2CCCC2C(=O)O)OC(=O)CC(O)C(C)C1 (stereo not drawn)	TWEAK-Fn14 inh 100.0, TROY signal inh 81.5, HIF-2a inh 78.2, CF NFkB inh 85.6, Peg3 promoter 50.8 | HIF-2a inh conf 75.8 | HIF-1a cs 103.9
Cc1ccc(-n2c(O)c(C=NCc3ccco3)c(=O)[nH]c2=S)cc1C	none
CC(=O)OCC12CC(OC(=O)CC(C)C)C(C)=CC1OC1C(O)C(OC(C)=O)C2(C)C12CO2 (stereo not drawn)	KKLEB cytotox -63.0, TWEAK-Fn14 inh 92.8, TROY signal inh 82.1, HIF-2a inh 82.0, CF NFkB inh 92.8, Peg3 promoter 96.9 | HIF-2a inh conf 78.9 | HIF-1a cs 102.5
